What was measured:
[1] = target: 5'-AMP-activated protein kinase catalytic subunit alpha-2 (Homo sapiens) (UniProt P54646); settings: at 1 µM
[2] = target: T1, NUAK family SNF1-like kinase 1 (Homo sapiens) (UniProt O60285); settings: at 0.1 µM
T1 sequence (whole entry): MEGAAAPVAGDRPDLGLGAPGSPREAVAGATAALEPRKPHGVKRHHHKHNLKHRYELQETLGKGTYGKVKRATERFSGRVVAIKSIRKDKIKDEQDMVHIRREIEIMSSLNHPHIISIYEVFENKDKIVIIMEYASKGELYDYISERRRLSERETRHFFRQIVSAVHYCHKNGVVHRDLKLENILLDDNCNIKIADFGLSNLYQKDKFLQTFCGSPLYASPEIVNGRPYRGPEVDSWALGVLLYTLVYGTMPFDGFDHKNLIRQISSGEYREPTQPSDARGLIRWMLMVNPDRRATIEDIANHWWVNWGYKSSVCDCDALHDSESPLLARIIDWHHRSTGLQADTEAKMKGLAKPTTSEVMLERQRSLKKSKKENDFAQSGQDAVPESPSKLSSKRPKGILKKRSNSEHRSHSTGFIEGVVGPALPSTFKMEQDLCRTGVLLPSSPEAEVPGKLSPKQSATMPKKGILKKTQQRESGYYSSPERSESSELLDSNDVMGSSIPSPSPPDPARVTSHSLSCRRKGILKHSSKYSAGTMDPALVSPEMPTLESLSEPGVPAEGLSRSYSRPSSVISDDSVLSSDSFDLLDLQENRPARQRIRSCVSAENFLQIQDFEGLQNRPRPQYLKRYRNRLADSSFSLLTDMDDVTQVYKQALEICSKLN

[3] = target: T1, NUAK family SNF1-like kinase 1 (Homo sapiens); settings: at 1 µM
[4] = target: T2, Serine/threonine-protein kinase BRSK1 (Homo sapiens) (UniProt Q8TDC3); settings: at 0.1 µM
T2 sequence (whole entry): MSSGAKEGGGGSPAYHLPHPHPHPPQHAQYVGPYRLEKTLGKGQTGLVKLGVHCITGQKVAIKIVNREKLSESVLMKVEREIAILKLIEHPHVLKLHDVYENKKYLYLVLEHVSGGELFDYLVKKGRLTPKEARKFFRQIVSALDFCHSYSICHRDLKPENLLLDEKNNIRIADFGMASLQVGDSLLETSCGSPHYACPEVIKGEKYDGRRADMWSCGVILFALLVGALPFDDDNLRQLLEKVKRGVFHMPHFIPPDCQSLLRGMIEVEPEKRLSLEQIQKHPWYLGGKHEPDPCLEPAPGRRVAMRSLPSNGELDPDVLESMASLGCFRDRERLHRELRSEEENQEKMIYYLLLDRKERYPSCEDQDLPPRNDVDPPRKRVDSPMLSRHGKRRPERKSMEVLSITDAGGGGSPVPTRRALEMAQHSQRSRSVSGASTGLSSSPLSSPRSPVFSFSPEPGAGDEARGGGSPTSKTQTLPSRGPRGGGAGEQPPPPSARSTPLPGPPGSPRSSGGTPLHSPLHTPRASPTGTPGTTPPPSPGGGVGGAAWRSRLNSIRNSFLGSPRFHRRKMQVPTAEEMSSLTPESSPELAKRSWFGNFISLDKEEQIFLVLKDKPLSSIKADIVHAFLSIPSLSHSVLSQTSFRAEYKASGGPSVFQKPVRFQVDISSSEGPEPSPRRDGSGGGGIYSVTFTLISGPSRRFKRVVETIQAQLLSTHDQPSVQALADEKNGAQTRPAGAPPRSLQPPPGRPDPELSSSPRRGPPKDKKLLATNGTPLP

[5] = target: T2, Serine/threonine-protein kinase BRSK1 (Homo sapiens); settings: at 1 µM
[6] = target: T3, Serine/threonine-protein kinase BRSK2 (Homo sapiens) (UniProt Q8IWQ3); settings: at 0.1 µM
T3 sequence (whole entry): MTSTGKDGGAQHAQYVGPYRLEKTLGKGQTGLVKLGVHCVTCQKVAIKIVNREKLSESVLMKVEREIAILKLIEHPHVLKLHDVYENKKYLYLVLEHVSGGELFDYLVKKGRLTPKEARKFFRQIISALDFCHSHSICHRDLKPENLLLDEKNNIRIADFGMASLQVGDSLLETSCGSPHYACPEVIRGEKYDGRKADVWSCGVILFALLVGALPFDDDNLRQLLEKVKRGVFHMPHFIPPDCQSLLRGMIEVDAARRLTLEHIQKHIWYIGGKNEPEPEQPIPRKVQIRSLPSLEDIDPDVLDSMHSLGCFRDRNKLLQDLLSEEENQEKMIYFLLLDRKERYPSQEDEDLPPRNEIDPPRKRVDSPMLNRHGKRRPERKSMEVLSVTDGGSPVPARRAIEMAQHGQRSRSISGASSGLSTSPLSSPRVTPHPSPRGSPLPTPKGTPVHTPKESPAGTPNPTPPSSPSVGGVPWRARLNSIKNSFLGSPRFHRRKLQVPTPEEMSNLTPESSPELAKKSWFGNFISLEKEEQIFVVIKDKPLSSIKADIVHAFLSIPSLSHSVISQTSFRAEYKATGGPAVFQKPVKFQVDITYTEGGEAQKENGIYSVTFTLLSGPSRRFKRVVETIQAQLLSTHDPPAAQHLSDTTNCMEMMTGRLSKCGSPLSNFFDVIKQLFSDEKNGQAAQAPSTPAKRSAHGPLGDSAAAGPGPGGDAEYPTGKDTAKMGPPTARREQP

[7] = target: T3, Serine/threonine-protein kinase BRSK2 (Homo sapiens); settings: at 1 µM
[8] = target: Calcium/calmodulin-dependent protein kinase type 1D (Homo sapiens) (UniProt Q8IU85); settings: at 0.1 µM
[9] = target: Calcium/calmodulin-dependent protein kinase type 1D (Homo sapiens) (UniProt Q8IU85); settings: at 1 µM
[10] = target: Calcium/calmodulin-dependent protein kinase type II subunit alpha (Homo sapiens) (UniProt Q9UQM7); settings: at 0.1 µM;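 also: reported values are averages (mean inhibition of CAMK2A)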
Chain of Calcium/calmodulin-dependent protein kinase type II subunit alpha (Homo sapiens) (Q9UQM7 whole entry): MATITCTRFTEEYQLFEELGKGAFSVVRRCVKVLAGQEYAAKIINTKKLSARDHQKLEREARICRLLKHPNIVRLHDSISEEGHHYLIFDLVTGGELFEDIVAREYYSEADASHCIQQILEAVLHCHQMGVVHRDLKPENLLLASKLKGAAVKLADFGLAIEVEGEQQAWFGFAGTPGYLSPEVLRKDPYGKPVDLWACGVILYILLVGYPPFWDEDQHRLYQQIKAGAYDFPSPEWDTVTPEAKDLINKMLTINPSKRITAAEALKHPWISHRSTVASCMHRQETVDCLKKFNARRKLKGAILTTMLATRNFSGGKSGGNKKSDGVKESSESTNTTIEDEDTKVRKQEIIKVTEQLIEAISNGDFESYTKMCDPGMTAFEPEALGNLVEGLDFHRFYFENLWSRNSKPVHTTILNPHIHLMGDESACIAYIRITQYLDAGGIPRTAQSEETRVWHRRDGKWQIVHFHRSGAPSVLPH

Chain of Calcium/calmodulin-dependent protein kinase type 1D (Homo sapiens) (Q8IU85 whole entry, looked up): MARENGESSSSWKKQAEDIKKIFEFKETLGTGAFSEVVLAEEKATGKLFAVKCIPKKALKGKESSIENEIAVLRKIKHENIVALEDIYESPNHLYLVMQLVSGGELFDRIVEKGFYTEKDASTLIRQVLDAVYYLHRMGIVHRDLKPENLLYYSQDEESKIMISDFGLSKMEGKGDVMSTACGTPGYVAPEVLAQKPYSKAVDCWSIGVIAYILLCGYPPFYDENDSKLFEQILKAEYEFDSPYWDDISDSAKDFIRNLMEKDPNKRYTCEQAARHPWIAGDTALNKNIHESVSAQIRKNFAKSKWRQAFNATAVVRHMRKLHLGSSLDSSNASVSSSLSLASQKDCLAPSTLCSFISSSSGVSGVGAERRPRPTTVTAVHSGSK
Chain of 5'-AMP-activated protein kinase catalytic subunit alpha-2 (Homo sapiens) (P54646 whole entry, looked up): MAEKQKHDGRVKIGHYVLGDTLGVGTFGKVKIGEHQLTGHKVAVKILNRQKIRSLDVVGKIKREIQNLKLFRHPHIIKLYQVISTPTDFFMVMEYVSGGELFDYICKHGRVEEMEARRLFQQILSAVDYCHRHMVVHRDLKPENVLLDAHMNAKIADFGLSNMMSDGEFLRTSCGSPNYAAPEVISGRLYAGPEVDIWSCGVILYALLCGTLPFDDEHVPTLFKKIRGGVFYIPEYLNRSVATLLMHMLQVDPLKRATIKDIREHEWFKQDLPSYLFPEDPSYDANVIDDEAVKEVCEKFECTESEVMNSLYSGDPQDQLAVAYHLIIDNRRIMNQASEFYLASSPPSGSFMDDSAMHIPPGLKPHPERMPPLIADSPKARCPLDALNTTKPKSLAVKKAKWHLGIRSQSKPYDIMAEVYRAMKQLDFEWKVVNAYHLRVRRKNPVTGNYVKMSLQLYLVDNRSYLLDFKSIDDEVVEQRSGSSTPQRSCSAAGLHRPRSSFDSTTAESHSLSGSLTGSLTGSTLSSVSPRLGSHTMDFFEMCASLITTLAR

SMILES	inhibition [1] [%]	inhibition [2] [%]	inhibition [3] [%]	inhibition [4] [%]	inhibition [5] [%]	inhibition [6] [%]	inhibition [7] [%]	inhibition [8] [%]	inhibition [9] [%]	inhibition [10] [%]
Cc1ccc(NC(=O)CC2CC2)cc1-c1ccc(C(=O)NCC2CC2)cc1	3.66	2.19	3.71	-0.17	0.46	1.82	3.93	0.97	0.89	2.5
COC(=O)c1cncc(/C=C/c2c(C)cc(O)cc2C)c1	2.21	3.22	8.1	-1.29	7.61	1.09	6.54	-0.5	-0.32	1.91
Cc1cc(Cl)cc2c1NC(=O)C2=NNc1ccc(S(N)(=O)=O)cc1	1.04	0.35	8.3	-1.42	3.61	1.16	3.77	0.2	-0.6	4.14
Nc1nccc(C#Cc2cncnc2Nc2ccc(OCc3cccc(F)c3)c(Cl)c2)n1	6.02	2.82	9.68	3.95	8.92	4.89	10.8	-0.54	2.27	3.24
NC(=O)c1sc(-n2cnc3ccccc32)cc1OCc1ccccc1Br	4.98	7.8	29.1	3.67	8.3	3.06	17.1	0.13	2.21	1.7
N#Cc1cccc(Nc2nccc(-c3cnn4ncccc34)n2)c1	12.5	38.5	73.4	0.94	7.19	2.94	12.1	-0.83	3.54	7.55
CN(C)C(=O)O[C@@H]1CN[C@@H](C#Cc2cc3ncnc(Nc4ccc(OCc5cccc(F)c5)c(Cl)c4)c3s2)C1	3.03	-0.32	0.15	1.77	1.18	1.4	1.44	1.61	1.9	1.78
Cc1nc(-c2ccccc2)n2nc(NCCCN3CCOCC3)ncc12	4.91	0.66	20.3	1.1	-0.76	1.22	2.49	1.67	2.49	2.42
CC(C)c1ccc2c(c1)NC(=O)/C2=N/Nc1ccc(S(N)(=O)=O)cc1	0.27	11	41.7	0.3	1.21	-0.18	7.2	-0.63	1.05	-0.9
CS(=O)(=O)CCNCc1nc(-c2ccc3ncnc(Nc4ccc(OCc5cccc(C(F)(F)F)c5)cc4)c3c2)cs1	2.15	0.06	2.2	2.31	-0.57	0.24	1.3	-0.5	2.37	1.59
ON=C1CCc2cc(-c3nc(C4CCNCC4)[nH]c3-c3ccncc3)ccc21	2.64	0.54	1.89	1.34	0.41	-0.35	1.99	0.14	11.8	1.63
C[C@@H](Oc1cc(-n2cnc3ccc(OCC4CCN(C)CC4)cc32)sc1C(N)=O)c1ccccc1C(F)(F)F	14	50.5	76.6	22.4	61.1	33.9	74.5	0	4.15	-0.63
COc1cc2ncn(-c3cc(OCc4ccccc4S(C)(=O)=O)c(C#N)s3)c2cc1OC	31.2	14.5	54.3	37.1	76.3	53.7	82.2	1.23	6.21	6.03
O=C(Nc1ccc(Oc2ccc3[nH]c(NC(=O)c4ccco4)nc3c2)cc1)Nc1cc(C(F)(F)F)ccc1F	3.81	0.89	5.7	0.62	-0.05	-0.37	1.01	0.46	3.08	0.33
CCn1c(-c2nonc2N)nc2c(C#CC(C)(C)O)nc(OCCNC)cc21	3.94	1.05	3.39	1.73	0.16	1.24	4.81	1.21	2.06	3.99
Cc1ccc2c(-c3ccnc(Nc4ccc5c(c4)OCCO5)n3)c(-c3ccc(C(F)(F)F)cc3)nn2n1	1.71	-1.23	1.59	-0.85	1.31	0.24	0.79	0.52	9.99	0.68
COC(=O)Nc1nc2cc(Oc3ccc(NC(=O)Nc4cccc(Br)c4)cc3)ccc2[nH]1	4.23	3.02	2.47	-0.15	0.86	2	0.84	1.16	0.29	3.25

SMILES	inhibition [1] [%]	inhibition [2] [%]	inhibition [3] [%]	inhibition [4] [%]	inhibition [5] [%]	inhibition [6] [%]	inhibition [7] [%]	inhibition [8] [%]	inhibition [9] [%]	inhibition [10] [%]
Nc1nccc(-c2c(-c3ccc(F)cc3)ncn2CCCN2CCOCC2)n1	4.51	3.4	-1.7	0.99	-1.18	0.6	1.72	0.27	-0.53	2.67
NS(=O)(=O)c1ccc(Nc2cc(-c3cccc(O)c3)n[nH]2)cc1	9.57	5.05	13.9	3.55	4.52	3.59	7.4	1.05	0.76	4.18
COc1cccc(-n2nc(C)c3c(N/N=C(\C)c4ccncc4)ncnc32)c1	1.4	3.11	2.97	0.77	-2.02	-0.07	0.93	-0.6	2.19	-1.72
CN(c1ccc(NC(=O)Nc2ccc(OC(F)(F)F)cc2)cc1)c1ccnc(Nc2cccc(S(N)(=O)=O)c2)n1	2.41	-0.52	10.1	1.53	5.53	1.94	1.96	-0.31	0.2	3.05
CS(=O)(=O)Nc1cccc(-c2ccc3c(NC(=O)C4CC4)n[nH]c3c2)c1	6.02	-0.11	1.95	3.46	18.7	2.32	19.1	2.26	1.87	7.84
c1ccc(Nc2ncc(-c3ccccc3)o2)cc1	0.19	-0.12	11	0.5	2.07	0.2	3.56	1.22	2.94	2.13
COc1ccc2ncnc(Nc3ccc(OCc4ccccc4)cc3)c2c1	2.09	0.25	-1.38	-0.52	0.79	2.22	1.79	0.63	1.33	0.65
OCc1ccc(-c2nc(-c3ccccn3)c(-c3ccc4c(c3)OCO4)[nH]2)cc1	4.26	3.72	5.56	2.53	1.5	2	0.59	0.54	0.26	4.98
CN(C)c1cc2c(Nc3ccc4c(cnn4Cc4ccccc4)c3)ncnc2cn1	2.49	1.17	3.46	2.42	7.54	2.27	9.3	-0.24	0.88	2.88
N#Cc1c(NC(=O)c2ccccc2F)sc2c1CCCC2	0.55	2.6	3.42	0.36	1.62	1.76	3.8	-0.22	0.3	-2.24
NC(=O)c1cccc(Nc2nccc(Nc3cccc(F)c3)n2)c1	3.97	23	58.2	1.64	7.42	0.1	8.9	0.4	3.1	2.84
FC(F)(F)c1ccc(-c2nn3ncccc3c2-c2ccnc(Nc3ccc4c(c3)OCCO4)n2)cc1	4.55	4.03	5.73	5.08	8.29	6.76	11.7	2.95	-0.58	-2.94
COc1cccc(-n2ncc3c(N/N=C/c4ccc(C)cc4)ncnc32)c1	6	6.88	16.2	6.04	9.05	5.73	12.7	0.52	3.47	3.6
COc1cc2ncnc(Nc3ccc4c(cnn4Cc4ccccc4)c3)c2cc1OC	3.91	-0.12	2.05	1.23	1.11	0.79	4.84	0.22	1.49	0.08
NS(=O)(=O)c1ccc(-c2cc3ccncc3cc2OCc2ccccc2)cc1	2.32	-0.67	-0.08	-0.48	0.47	0.96	2.69	-6.04	0.65	1.83
COc1cc(Nc2nccc(-c3cnn4ncccc34)n2)cc(OC)c1	17.4	69.1	84.8	1.03	5.11	0.3	6.76	0.86	6.41	3.61
NS(=O)(=O)c1ccc(NC=C2C(=O)Nc3ccc4ncsc4c32)cc1	53.4	69.9	69.8	34.1	60.3	45.2	63.6	2.99	8.72	4.91

— ChEMBL document CHEMBL1961873, “Compounds: GSK PKIS; Assays: Nanosyn kinase panel” (2012)
